Screening results: PubChem BioAssay, several laboratories
The list is not random: actives were taken first. Their share in the collection is about 1.1%.
VLA-4 inh: inhibition in a human VLA-4 binding assay; VLA-4 expressing cells, ligand binding flow cytometry; inhibition, % (about 7 µM as worked out from the volumes in the protocol); 330,000 compounds, 0.2% hits; P13612; in the data active = inhibition above about 50%
CaV13 ICDI inh: Primary screen for inhibitors of IQ motif and Ca2+-dependent inactivation inhibitor domain binding in CACNA1D, Förster resonance energy transfer in living cells, …. HEK cells, CFP/YFP FRET ICDI-IQ, plate reader, 10 min; percent FRET-ratio fall versus neutral wells. inhibition, % at 12.3 µM. 340,000 compounds, 0.098% hits. AID 743397;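 active = mean replicate inhibition of at least 30% and at least 1% of replicates passing that level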;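 note: 0% = median of the neutral control wells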
Exocytosis inh: lytic granule exocytosis inhibition. TALL-104 LAMP-1 surface exposure, flow cytometry; cells stimulated with thapsigargin and PMA. inhibition, % at 10 µM. 360,000 compounds, 0.66% hits. AID 651702;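 active = inhibition above about 55%, limit read from the data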
ABCB6 inh 2: human ABCB6 transporter inhibition | Q9NP58 | K562-ABCB6 porphyrin accumulation, flow cytometry, 1 h; stronger effect = lower value | fluorescence ratio to DMSO, % at 10 µM | 360,000 compounds, 0.19% hits | AID 602162;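 active = fluorescence ratio to DMSO below 75%, the collection mean minus 3 SD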;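 note: signal is porphyrin accumulated inside mitochondria; 100% equals median channel fluorescence of DMSO control wells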
Target sequence (Q9NP58 whole entry, looked up): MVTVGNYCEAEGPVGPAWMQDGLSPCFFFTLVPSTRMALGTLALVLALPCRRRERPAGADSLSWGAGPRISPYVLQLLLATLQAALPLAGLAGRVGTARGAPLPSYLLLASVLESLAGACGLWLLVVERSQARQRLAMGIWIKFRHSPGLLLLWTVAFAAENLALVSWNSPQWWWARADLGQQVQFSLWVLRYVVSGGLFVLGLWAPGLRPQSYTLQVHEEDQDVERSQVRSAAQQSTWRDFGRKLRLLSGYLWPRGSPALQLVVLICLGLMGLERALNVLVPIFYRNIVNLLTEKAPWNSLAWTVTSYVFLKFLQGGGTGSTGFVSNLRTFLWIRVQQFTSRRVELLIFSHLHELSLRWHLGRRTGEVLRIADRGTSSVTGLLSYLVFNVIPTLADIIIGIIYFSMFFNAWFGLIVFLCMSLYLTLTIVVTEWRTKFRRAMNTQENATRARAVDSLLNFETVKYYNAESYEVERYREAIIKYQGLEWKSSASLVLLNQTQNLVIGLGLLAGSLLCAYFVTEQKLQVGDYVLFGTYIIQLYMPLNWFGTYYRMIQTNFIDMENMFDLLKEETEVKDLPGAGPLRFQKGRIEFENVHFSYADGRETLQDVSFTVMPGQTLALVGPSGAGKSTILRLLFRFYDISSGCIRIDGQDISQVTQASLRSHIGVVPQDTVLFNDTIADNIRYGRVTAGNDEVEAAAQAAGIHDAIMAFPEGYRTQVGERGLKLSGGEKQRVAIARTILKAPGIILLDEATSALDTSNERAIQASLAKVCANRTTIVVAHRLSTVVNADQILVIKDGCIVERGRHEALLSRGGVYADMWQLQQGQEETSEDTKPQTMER
Exocytosis CP01: blocks lytic granule exocytosis; shares compounds with Exocytosis inh; TALL-104 cells, LAMP-1 externalization, flow cytometry; stimulated with PMA plus thapsigargin; inhibition, % at 10 µM; 1,500 compounds, 11% hits; AID 651954; in the data active = inhibition above about 60%;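 note: 0% = stimulated vehicle wells and 100% = unstimulated wells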
* hit, by the source's call; · = not tested or not shown.

SMILES	VLA-4 inh	CaV13 ICDI inh	Exocytosis inh	ABCB6 inh 2	Exocytosis CP01
O=C(CCN1C(=O)C2C3CCC(C3)C2C1=O)OCC(=O)c1ccccc1 (stereo not given)	9	-3	-1	91	·
Cc1cccc(NC(=O)Cn2cc(C=O)c3ccccc32)c1	7	-2	-1	90	·
Cc1nc2c(C(=O)NCc3ccc4c(c3)OCO4)cnn2c(C)c1Cc1ccc(F)cc1Cl	-9	-9	2	97	·
Cc1c(NC(=O)c2cc3c(=O)n4ccccc4nc3s2)c(=O)n(-c2ccccc2)n1C	7	-3	-1	93	·
N#Cc1ccccc1S(=O)(=O)N1CCN(S(=O)(=O)c2ccc(Br)c(C(=O)O)c2)CC1	10	-1	59*	96	-14
Cc1ccc(C)c(N2CCN(CCCNC(=O)Cn3c(=O)c4cccn4c4cccnc43)CC2)c1	16	-6	75*	105	-12
COc1ccccc1/C=C/c1onc(C)c1S(=O)(=O)N1CCC(C(=O)NC2CCCCCC2)CC1	-4	-7	70*	97	-4
Clc1cc(Cl)cc(CN2CCN(c3ncc(Cc4ccccc4)cn3)CC2)c1	·	-7	·	·	·
CC(C)C(NC(=O)OCc1ccccc1)C(=O)NCc1ccc(C(=O)O)cc1 (stereo not given)	3	-2	0	102	·
CC(=O)N(c1ccc(Br)cc1)C1C=CS(=O)(=O)C1 (stereo not given)	18	0	29	103	·
CSc1ccc(CN2CCCC(N3CCN(c4ccccc4)CC3)C2)cc1 (stereo not given)	2	-1	67*	91	-13
CCN(Cc1ccccc1OC)CC1CCCN(CCc2cccc(OC)c2)C1 (stereo not given)	1	-19	63*	103	-11
O=C(C1=C[C@@H](c2coc3ccccc3c2=O)C[C@@H](OCCCCO)O1)N1CCOCC1	-2	-9	66*	96	-14
CSc1scc2c1-c1nc(SCC(=O)C(C)(C)C)ncc1CC2	25	-3	74*	97	-11
Cn1c(C(=O)NC2CC2)cc2c(=O)n(C)c3ccccc3c21	-14	-4	-2	100	·
Cc1ccc(NC(=O)CCc2nnc3ccc(N4CCC5(CC4)OCCO5)nn23)nc1	-6	-4	-2	104	·
O=C(Nc1ccc2c(c1)OCO2)c1ccc([N+](=O)[O-])cc1[N+](=O)[O-]	0	-3	3	100	·
O=C(COC(=O)c1ccco1)NC1CCCC1	-7	-3	72*	95	-13
c1ccc(-c2cc3nc(NCC4CC4)nc(NCC4CCCCC4)c3s2)cc1	·	-8	57*	94	32
CC(=O)N1C[C@H]2CON(C)[C@H]2C[C@H]1c1ccccc1-c1ccccc1	·	-5	·	·	·
COc1cccc(NC(=O)c2sc3nc(N4CCOCC4)c4c(c3c2N)CCCC4)c1	10	-15	69*	96	-16
O=C(CSc1nc2ccccc2s1)N1c2ccccc2Sc2ccccc21	5	-4	62*	94	2
CCCCCc1c(-c2ccc(OC)cc2)ncn1CCc1ccccc1OC	·	-10	68*	114	17
COCOCCn1cc(CN2CCS(=O)(=O)N(Cc3ccc(-c4ccc(Cl)c(Cl)c4)cc3)C(C(C)C)C2=O)nn1 (stereo not given)	·	-3	57*	91	33
CCOC(=O)c1cc(CC)sc1NC(=O)C1CC1	-1	-7	5	99	·
SMILES	VLA-4 inh	CaV13 ICDI inh	Exocytosis inh	ABCB6 inh 2	Exocytosis CP01
CC(CCc1ccc(O)cc1)NCc1ccc(Br)cc1 (stereo not given)	1	-5	1	97	·
CC(C)CCNC(=O)C1CC2Cn3c(nc4cc(Cl)c(Cl)cc43)C2N1C (stereo not given)	-7	-9	62*	96	-12
Cc1ccc(S(=O)(=O)N2CCCOC2CNC(=O)C(=O)NC2CCCC2)cc1 (stereo not given)	3	·	-14	96	·
CN1CCN(C(=O)OCCOCCOC(=O)N2CCN(C)CC2)CC1	·	-6	60*	98	-4
COc1ccc(OC)c(-c2csc(NC(=O)Cc3ccc(F)cc3)n2)c1	-8	-8	97*	100	-12
CC(=O)C1=C(C)N(CC(C)C)C(=S)NC1c1ccc(Br)cc1 (stereo not given)	·	-3	·	·	·
COC(=O)C1=C(C)N(CCCC(=O)O)C(=O)NC1c1ccc(Cl)cc1 (stereo not given)	6	-12	17	95	·
CCN(Cc1ccncc1)Cc1c(O)ccc2cc(Br)ccc12	·	-4	1	104	·
